Results on 40 compounds are retold here after PubChem BioAssay (Tox21).

The structures appear in SMILES notation. Records with an inconclusive call do not appear. Calls of active or inactive are those of the source. Calls follow the shape of the full dose curve.
% is scaled to controls: 0 for no effect and ±100 for the full control effect.

This test is described as follows: qHTS assay for small molecules that induce genotoxicity in human embryonic kidney cells expressing luciferase-tagged ATAD5 - cell viability (AID 651634). Also: nearly all actives have a fitted effect of over 25% in size. Particulars: HEK293T ATAD5-luc cells viability, CellTiter-Fluor, 15.5 h; series mostly up to 83.3 µM; activity, negative = cytotoxicity: at the top concentration. From the text: National Center for Advancing Translational Sciences [NCATS]
NIH Chemical Genomics Center [NCGC]
U.S. Environmental Protection Agency [EPA]
National Institutes of Environmental Health Sciences [NIEHS]
National Toxicology Program [NTP]
U.S. Food and Drug Administration [FDA]
Enhanced Level of Genome Instability Gene 1 (ELG1; human ATAD5) protein levels increase in response to various types of DNA damage. Using a luciferase reporter-gene tagged with ElG1, a cell-based assay [developed by Kyungjae Myung, NHGRI, NIH] was used to measure the induction of ATAD5 in human embryonic kidney cells (HEK293T). So, increase in luciferase activity can be used to identify the compounds that cause genetic stress. In addition to genotoxicity, these cells were also used to test for cytotoxicity by measuring the protease activity within live cells.
Tox21 Assay Protocol Summary:
For cytotoxicity screening, 2,000 cells in 5 uL/well were dispensed into white, solid-bottom 1536-well plates using a Multidrop Combi (Thermo Scientific) dispenser. Following transfer of 23 nL compound or DMSO vehicle by a pin tool, the plates were incubated 15.5 hr at 37C and 5% CO2. 1 ul CellTiter-Fluor reagent (Promega, Madison, WI) was then added to each plate and following 30 min incubation at 37C, fluorescence intensity was quantified on a ViewLux CCD-based plate reader.
A general note: In qHTS, concentration-response curves come from the screen itself.
Turning to `CCN(CC)CCOC(=O)C(O)(c1ccccc1)c1ccccc1`, the “activity, negative = cytotoxicity” value is 18.6% (inactive).
With `CCCC(C)(COC(N)=O)COC(N)=O`, the Potency entry was “inactive”.
Still for that read-out and setting: the entry for `C[C@H](N)C(=O)c1ccccc1` is “inactive”; for `ClC(Cl)(Cl)Cl` it is “inactive”.
As for `O=P(O)(O)CN(CP(=O)(O)O)CP(=O)(O)O`, the “activity, negative = cytotoxicity” value was 9.23% [at 39.1 µM] (inactive).
On to `COP(=O)(O)OC`, for which the “activity, negative = cytotoxicity” value was 10.9% [at 95.3 µM] (inactive).
As to `C=CC1(C)OC(=O)N(c2cc(Cl)cc(Cl)c2)C1=O` (stereo not given), the Potency result is “inactive”.
For `CC#Cc1cc(C)nc(Nc2ccccc2)n1`, the “activity, negative = cytotoxicity” value was 29.2% (inactive).
Consider `CCCCOC(C)=O`, for which the “activity, negative = cytotoxicity” value was 11.1% [at 95.3 µM] (inactive).
With `CN1COCN(Cc2cnc(Cl)s2)/C1=N\[N+](=O)[O-]`, the “activity, negative = cytotoxicity” value is -4.1% (inactive).
The same measure, in the same setting: the result for `CCN(CCO)CCn1c(Cc2ccccc2)nc2c1c(=O)n(C)c(=O)n2C` reads 10.9% (inactive).
For `CCOC(=O)CC(SP(=S)(OC)OC)C(=O)OCC` (stereo not given), the Potency result was “inactive”.
Consider `CC(C)(O)C(Cl)(Cl)Cl`, for which the “activity, negative = cytotoxicity” value is 5.97% (inactive).
With `CNC(=O)NC(O)C(Cl)(Cl)Cl` (stereo not given), the “activity, negative = cytotoxicity” value was 4.8% (inactive).
Consider `CCCC(C)C1(CC)C(=O)N=C(S)NC1=O` (stereo not given), for which the “activity, negative = cytotoxicity” value is 24% (inactive).
With `O=[N+]([O-])CCO`, the “activity, negative = cytotoxicity” value is 11.9% [at 95.3 µM] (inactive).
Turning to `CC1NCCOC1c1ccccc1` (stereo not given), the “activity, negative = cytotoxicity” value was 25.7% (inactive).
Still for that read-out and setting: the figure for `Cc1cc(OC(=O)N(C)C)nn1C(=O)N(C)C` is -15.3% (inactive); for `COc1ccc(CN2CCNCC2)c(OC)c1OC` it is 11.7% [at 39.1 µM] (inactive); for `CN(C)C(=O)Oc1cc(OC(=O)N(C)C)cc(C(O)CNC(C)(C)C)c1` (stereo not given) it is -9.34% [at 39.1 µM] (inactive).
The same measure, in the same setting: the result for `C#CCOC(=O)/C=C(C)/C=C/CC(C)CCCC(C)C` (stereo not given) reads 12.4% (inactive); that for `CS(=O)(=O)Cl`, 21.4% [at 95.3 µM] (inactive); that for `O=C(Cl)/C=C/C(=O)Cl`, 17.8% [at 95.3 µM] (inactive).
Consider `C=C1CC[C@@]2(O)[C@H]3Cc4ccc(O)c5c4[C@@]2(CCN3CC2CC2)[C@H]1O5`, for which the “activity, negative = cytotoxicity” value is 12.7% (inactive).
Same read-out and setting: the result for `CCN(CC)C1CCCCC1` reads 19.4% (inactive); that for `COc1ccc(C=O)cc1O`, 15.4% [at 95.3 µM] (inactive).
On the same count and under the same terms, the result for `BrCCc1ccccc1` reads -2.61% [at 95.3 µM] (inactive); that for `Cc1ccc(-c2nc3ccc(C)cn3c2CC(=O)N(C)C)cc1`, 6.38% (inactive); that for `N[C@@H]1C[C@H]1c1ccccc1`, 15.2% (inactive).
For `C[N+]1(C)CCCCC1`, the “activity, negative = cytotoxicity” value was 23.7% (inactive).
Still for that read-out and setting: the result for `CCC1(c2ccccc2)C(=O)N(COC)C(=O)N(COC)C1=O` reads 11.5% (inactive); that for `CCOC(=O)c1ncn2c1CN(C)C(=O)c1c(I)cccc1-2`, -13.1% (inactive).
For the compound `NC(=O)CS(=O)C(c1ccccc1)c1ccccc1` (stereo not given), the “activity, negative = cytotoxicity” value is 14% (inactive).
The same measure, in the same setting: the result for `CCCN1CCC[C@@H]2Cc3[nH]ncc3C[C@H]21` reads 12.7% (inactive); that for `O=[N+]([O-])c1cccc(CCl)c1`, -4.94% [at 95.3 µM] (inactive); that for `O=C(CCl)NCO`, 8.31% (inactive).
On the same count and under the same terms, the figure for `CNC(=O)O/N=C(/CSC)C(C)(C)C` is 8.93% (inactive); for `ClCOCCl` it is -6.12% [at 95.3 µM] (inactive).
On to `O=C(O)C(Br)(Br)Br`, for which the “activity, negative = cytotoxicity” value is 4.8% (inactive).
As for `NC(=O)OCCCc1ccccc1`, the “activity, negative = cytotoxicity” value is -6.33% (inactive).
